Among the data in PubChem BioAssay (Tox21) are Potency values, retold here.

Inconclusive results are not listed. A call without a number means that no potency is given here. Active and inactive are the calls of the source. The call rests on the fitted dose curve; in most records, active means well fitted activation curve with a large enough effect in the repeat runs; inconclusive means weak or mixed curves; inactive means no such curve, though single readings can be large or run the other way.
Potency means the concentration at half of the fitted maximal effect.

Sequence of Aryl hydrocarbon receptor (Homo sapiens) (P35869 whole entry, looked up): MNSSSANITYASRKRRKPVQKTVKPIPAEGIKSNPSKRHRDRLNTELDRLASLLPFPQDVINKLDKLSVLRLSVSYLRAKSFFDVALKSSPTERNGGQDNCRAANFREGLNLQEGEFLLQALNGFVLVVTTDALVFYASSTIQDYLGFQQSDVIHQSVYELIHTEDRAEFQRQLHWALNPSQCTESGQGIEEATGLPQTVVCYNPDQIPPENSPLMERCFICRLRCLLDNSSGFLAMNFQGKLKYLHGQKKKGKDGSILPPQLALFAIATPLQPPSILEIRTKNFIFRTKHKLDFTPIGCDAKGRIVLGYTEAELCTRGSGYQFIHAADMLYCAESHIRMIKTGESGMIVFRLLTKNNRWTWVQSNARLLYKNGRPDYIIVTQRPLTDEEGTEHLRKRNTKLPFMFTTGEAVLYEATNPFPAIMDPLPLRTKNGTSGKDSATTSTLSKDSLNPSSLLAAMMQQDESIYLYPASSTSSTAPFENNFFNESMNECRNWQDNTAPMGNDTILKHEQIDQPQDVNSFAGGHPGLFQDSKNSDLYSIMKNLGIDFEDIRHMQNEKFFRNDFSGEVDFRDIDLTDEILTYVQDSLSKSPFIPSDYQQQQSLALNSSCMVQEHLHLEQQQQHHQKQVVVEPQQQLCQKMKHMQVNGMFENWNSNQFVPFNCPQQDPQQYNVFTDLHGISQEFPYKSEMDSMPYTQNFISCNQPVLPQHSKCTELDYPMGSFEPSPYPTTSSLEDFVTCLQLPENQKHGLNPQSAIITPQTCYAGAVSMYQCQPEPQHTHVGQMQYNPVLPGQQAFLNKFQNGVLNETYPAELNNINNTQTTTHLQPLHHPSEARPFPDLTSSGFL

The experiment concerns the target Aryl hydrocarbon receptor (Homo sapiens) (UniProt P35869). In words: qHTS assay to identify small molecule that activate the aryl hydrocarbon receptor (AhR) signaling pathway (AID 743085). Further: nearly all actives have a fitted effect of over 15% in size.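 On activation: HG2L7.5c1 human HepG2 liver cells with stably integrated DRE-driven firefly reporter.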 As to conditions: HepG2 AhR-luc (HG2L7.5c1), luciferase, 24 h; series mostly up to 70.3 µM. From the text:
U.S. Tox21 Program National Center for Advancing Translational Sciences [NCATS] NIH Chemical Genomics Center [NCGC] U.S. Environmental Protection Agency [EPA] National Institutes of Environmental Health Sciences [NIEHS] National Toxicology Program [NTP] U.S. Food and Drug Administration [FDA] Tox21 Assay overview: The Aryl hydrocarbon Receptor (AhR), a member of the family of basic helix-loop-helix transcription factors, is crucial to adaptive responses to environmental changes. AhR mediates cellular responses to environmental pollutants such as aromatic hydrocarbons through induction of phase I and II enzymes but also interacts with other nuclear receptor signaling pathways. A cell based HepG2-AhR-luc assay (HG2L7.5c1 cell line, developed by Dr. Michael S. Denison, University of California at Davis, was used to assess the activation of AhR. HepG2 (human hepatocellular carcinoma) cells were stably transfected with an Ah receptor-responsive firefly luciferase reporter gene plasmid containing 20 dioxin responsive elements and luciferase reporter gene. Increased luciferase activity can be used to identify the compounds that induce AhR activation.
Tox21 Assay Protocol Summary: 4000 cells in 5 uL/well were dispensed into white wall/solid bottom 1536-well plates using a Multidrop Combi (Thermo Fisher Scientific Inc., Waltham, MA) dispenser. After the assay plates were incubated at 37C for 5 h, 23 nL of compound or DMSO vehicle was transferred to the assay plates by a pintool station (Kalypsys, San Diego, CA). The plates were incubated at 37C for 24 hr. After 1 ul/well of CellTiter-Fluor reagent (Promega, Madison, WI) was added into the assay plates using a Flying Reagent Dispenser (FRD) (Aurora Discovery, CA), the assay plates were incubated at 37C for 30 min. The fluorescence intensity in the plates was measured using a ViewLux plate reader (PerkinElmer, Shelton, CT), followed by the addition of 4 uL of ONE-Glo Luciferase Assay reagent (Promega) using an FRD (Aurora Discovery). After the assay plates were incubated at room temperature for 30 min, luminescence intensity was measured using a ViewLux plate reader (Perkin Elmer).
As for `CC=C(Cl)Cl`, the Potency result was “inactive”.

With `Cc1ccccc1S`, the Potency entry was “inactive”. `Cc1cc(C)cc(N)c1`: the Potency entry was “inactive”.

Take `Oc1ccc(Cl)c2cccnc12`: the Potency is 11.9 µM (active). As to `CN1C(=O)OC(C)(C)C1=O`, the Potency result is “inactive”.

Consider `O=C(CCCN1CC=C(n2c(=O)[nH]c3ccccc32)CC1)c1ccc(F)cc1`, for which the Potency result was “inactive”. For `CCCCOc1ccc(OCCCN2CCOCC2)cc1`, the Potency result was “inactive”. In the case of `O=C(/C=C/c1ccccc1)OCCc1ccccc1` it was “inactive”; in that of `CCc1ccccc1`, “inactive”; in that of `CCC(=O)OC`, “inactive”. `C[C@H]1c2cccc(O)c2C(O)=C2C(=O)[C@]3(O)C(O)=C(C(N)=O)C(=O)[C@@H](N(C)C)[C@@H]3[C@@H](O)[C@@H]21`: the Potency result is “inactive”.

Turning to `CC(C)(O)c1ccc(CNC(=O)c2cccnc2Oc2ccc3nonc3c2)cc1`, the Potency result is “inactive”. Consider `CCOC(=O)/C=C/C(=O)OCC`, for which the Potency entry is “inactive”. Take `CCCCCCCCC(CCCCCC)C(=O)O` (stereo not given): the Potency entry was “inactive”. With `CC(CO)CO`, the Potency entry was “inactive”. On to `Cc1cscn1`, for which the Potency result was “inactive”. The same measure for `CC1(CN2CCC(n3c(=O)[nH]c4ccccc43)CC2)OCc2ccccc2-n2cccc21` (stereo not given): “inactive”; for `COc1cc(N)c(Cl)cc1C(=O)NC1CCN(CCCOc2ccc(F)cc2)CC1OC` (stereo not given): “inactive”. In the case of `C=C/C(C)=C/C/C=C(\C)CCC=C(C)C` it was “inactive”; in that of `O=C1c2ccccc2C(=O)N1CCc1noc(-c2ccc(CN3CCCCCC3)s2)n1`, 6.29 µM (active); in that of `O=C(/C=C/c1ccc(O)c(O)c1)O[C@@H]1C[C@@](OC(=O)/C=C/c2ccc(O)c(O)c2)(C(=O)O)C[C@@H](O)[C@@H]1O`, “inactive”. `CCC1CO1` (stereo not given): the Potency entry is “inactive”.

`CCn1cc(C(=O)O)c(=O)c2cc(F)c(N3CCNCC3)cc21`: the Potency result is “inactive”. In the case of `CC(C)=CCC1C(=O)N(c2ccccc2)N(c2ccccc2)C1=O`, the Potency result is “inactive”. As for `C[C@]12CC[C@@H]3c4ccc(O)cc4CC[C@H]3[C@@H]1CC[C@@H]2OC(=O)CCC1CCCC1`, the Potency entry was “inactive”. For the molecule `CCOC(=O)c1ccc(I)cc1`, the Potency result is “inactive”.

As for `CCCCC(CC)CN` (stereo not given), the Potency entry was “inactive”.

As for `O=C1NC(=O)c2cc([N+](=O)[O-])ccc21`, the Potency result was “inactive”. In the case of `Oc1cccc(Nc2ccccc2)c1`, the Potency result was “inactive”. Regarding `Cc1c(C)c2c(c(C)c1OC(=O)CCC(=O)OCCO)CC[C@@](C)(CCC[C@H](C)CCC[C@H](C)CCCC(C)C)O2`, the Potency entry is “inactive”. In the case of `CN1CCCC(CC2c3ccccc3Sc3ccccc32)C1` (stereo not given) it was “inactive”; in that of `CCCCCCNC(=O)n1cc(F)c(=O)[nH]c1=O`, “inactive”; in that of `CC(=O)Nc1ccc(C)cc1C`, “inactive”. As for `Cc1ccco1`, the Potency result was “inactive”. `CCCCCCCCOc1ccc(C(=O)O)cc1`: the Potency result is “inactive”. In the case of `C=C(C)C(=O)OCCCCCCCCCCCCC` it was “inactive”; in that of `N#CCCN(CCO)CCO`, “inactive”; in that of `Nc1ccc(N=Nc2ccccc2)c(N)c1`, 30 µM (active).

Turning to `CC(CCC(=O)O)C(=O)O` (stereo not given), the Potency result is “inactive”. The same measure for `O=C(O)CCC(=O)C(=O)O`: “inactive”.
